Reference: PubChem BioAssay AID1159580 (chemical genetic matrix, 2015)
Hit rate of the full screen: of about 5,500 compounds, about 2,000 (36%) were called active. About 18% were inconclusive and are not listed. Rule as the data show it: active = normalized growth mostly below about 0.91 (no sharp cut-off); inconclusive = no clear call, values can overlap the other calls; inactive = mostly above about 0.92. Some of the results follow.

Experiment: chemical genetic growth profiling, strain panel (AID 1159580);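 also: tested at 20 µM; growth read once vehicle control cultures reached saturation at 30 °C; 1 = growth at the plate median or of vehicle wells; lower values mean less growth of the strain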
Conditions: growth OD

Measured: normalized growth

COc1ccc2c(c1OC)C(=O)OC2[C@H]1c2c(cc3c(c2OC)OCO3)CCN1C (stereo partly drawn)
inactive: S. cerevisiae deletion strains, locus YJR043C, strain POL32, active compounds read low 0.986 | S. cerevisiae deletion strains, locus YJR066W, strain TOR1, active compounds read low 0.973 | S. cerevisiae deletion strains, locus YKL009W, strain mrt4, active compounds read low 0.972 | S. cerevisiae deletion strains, locus YKL068W, active compounds read low 0.99 | S. cerevisiae deletion strains, locus YKL085W, strain MDH1 (second series), active compounds read low 0.991 | S. cerevisiae deletion strains, locus YKL085W, strain MDH1, active compounds read low 0.991 | S. cerevisiae deletion strains, locus YKL160W, strain elf1, active compounds read low 1.01 | S. cerevisiae deletion strains, locus YKL190W, strain CNB1, active compounds read low 0.995 | S. cerevisiae deletion strains, locus YKR001C, strain vps1, active compounds read low 0.985 | S. cerevisiae deletion strains, locus YKR026C, strain gcn3, active compounds read low 1 | S. cerevisiae deletion strains, locus YKR091W, strain srl3, active compounds read low 1.01 | S. cerevisiae deletion strains, locus YLL001W, strain dnm1, active compounds read low 0.973 | S. cerevisiae deletion strains, locus YLL026W, active compounds read low 1.01 | S. cerevisiae deletion strains, locus YLL041C, strain sdh2, active compounds read low 0.995 | S. cerevisiae deletion strains, locus YLR027C, strain aat2, active compounds read low 1.02 | S. cerevisiae deletion strains, locus YLR039C, strain RIC1, active compounds read low 0.997 | S. cerevisiae deletion strains, locus YLR058C, strain SHM2, active compounds read low 1.01 | S. cerevisiae deletion strains, locus YLR102C, strain apc9, active compounds read low 0.994 | S. cerevisiae deletion strains, locus YLR113W, strain HOG1, active compounds read low 0.966 | S. cerevisiae deletion strains, locus YLR221C, strain rsa3, active compounds read low 1 | S. cerevisiae deletion strains, locus YLR258W, strain gsy2, active compounds read low 1.02 | S. cerevisiae deletion strains, locus YLR262C, strain YPT6 (second series), active compounds read low 1.03 | S. cerevisiae deletion strains, locus YLR262C, strain YPT6, active compounds read low 1 | S. cerevisiae deletion strains, locus YLR268W, strain sec22, active compounds read low 0.948 | S. cerevisiae deletion strains, locus YLR320W, strain mms22, active compounds read low 0.975 | S. cerevisiae deletion strains, locus YLR330W, strain CHS5, active compounds read low 0.991 | S. cerevisiae deletion strains, locus YLR342W, strain FKS1 (second series), active compounds read low 1.01 | S. cerevisiae deletion strains, locus YLR342W, strain FKS1, active compounds read low 1.01 | S. cerevisiae deletion strains, locus YLR357W, strain rsc2, active compounds read low 0.997 | S. cerevisiae deletion strains, locus YLR370C, strain arc18, active compounds read low 1.02 | S. cerevisiae deletion strains, locus YLR371W, strain rom2, active compounds read low 0.98 | S. cerevisiae deletion strains, locus YLR384C, strain iki3, active compounds read low 1 | S. cerevisiae deletion strains, locus YLR418C, strain cdc73, active compounds read low 0.984 | S. cerevisiae deletion strains, locus YML016C, strain PPZ1, active compounds read low 1 | S. cerevisiae deletion strains, locus YML032C, strain rad52, active compounds read low 0.99 | S. cerevisiae deletion strains, locus YML120C, strain ndi1, active compounds read low 1.02 | S. cerevisiae deletion strains, locus YML124C, strain tub3, active compounds read low 0.989 | S. cerevisiae deletion strains, locus YMR058W, strain fet3, active compounds read low 1.01 | S. cerevisiae deletion strains, locus YMR078C, strain ctf18, active compounds read low 0.993 | S. cerevisiae deletion strains, locus YMR125W, strain sto1, active compounds read low 1.01 | S. cerevisiae deletion strains, locus YMR129W, active compounds read low 1.01 | S. cerevisiae deletion strains, locus YMR205C, strain PFK2, active compounds read low 0.981 | S. cerevisiae deletion strains, locus YMR223W, strain ubp8, active compounds read low 1.01 | S. cerevisiae deletion strains, locus YMR231W, strain pep5, active compounds read low 1.01 | S. cerevisiae deletion strains, locus YMR307W, strain GAS1, active compounds read low 1 | S. cerevisiae deletion strains, locus YNL067W, strain RPL9B, active compounds read low 0.993 | S. cerevisiae deletion strains, locus YNL071W, strain lat1, active compounds read low 1.02 | S. cerevisiae deletion strains, locus YNL153C, strain GIM3, active compounds read low 1.01 | S. cerevisiae deletion strains, locus YNL183C, strain NPR1, active compounds read low 0.951 | S. cerevisiae deletion strains, locus YNL209W, strain ssb2, active compounds read low 1 | S. cerevisiae deletion strains, locus YNL233W, strain BNI4, active compounds read low 0.999 | S. cerevisiae deletion strains, locus YNL248C, strain rpa49, active compounds read low 0.984 | S. cerevisiae deletion strains, locus YNL250W, strain rad50, active compounds read low 0.985 | S. cerevisiae deletion strains, locus YNL271C, strain bni1, active compounds read low 0.984 | S. cerevisiae deletion strains, locus YNL298W, strain CLA4, active compounds read low 0.992 | S. cerevisiae deletion strains, locus YNL307C, strain MCK1, active compounds read low 0.987 | S. cerevisiae deletion strains, locus YNL322C, strain KRE1 (second series), active compounds read low 1.02 | S. cerevisiae deletion strains, locus YNR049C, strain mso1, active compounds read low 1.01 | S. cerevisiae deletion strains, locus YNR052C, strain pop2, active compounds read low 0.978 | S. cerevisiae deletion strains, locus YOL006C, strain TOP1, active compounds read low 1.07 | S. cerevisiae deletion strains, locus YOL012C, strain htz1 0.809 | S. cerevisiae deletion strains, locus YOL147C, strain pex11, active compounds read low 0.987 | S. cerevisiae deletion strains, locus YOR001W, strain rrp6, active compounds read low 1.02 | S. cerevisiae deletion strains, locus YOR061W, strain CKA2, active compounds read low 1.01 | S. cerevisiae deletion strains, locus YOR069W, strain VPS5, active compounds read low 1 | S. cerevisiae deletion strains, locus YOR070C, strain gyp1, active compounds read low 0.996 | S. cerevisiae deletion strains, locus YOR080W, strain dia2, active compounds read low 1.04 | S. cerevisiae deletion strains, locus YOR083W, strain WHI5, active compounds read low 0.953 | S. cerevisiae deletion strains, locus YOR106W, strain vam3, active compounds read low 1.02 | S. cerevisiae deletion strains, locus YOR136W, strain idh2, active compounds read low 0.995 | S. cerevisiae deletion strains, locus YOR144C, strain elg1, active compounds read low 1 | S. cerevisiae deletion strains, locus YOR184W, strain ser1, active compounds read low 0.976 | S. cerevisiae deletion strains, locus YOR231W, strain MKK1, active compounds read low 0.985 | S. cerevisiae deletion strains, locus YOR265W, strain rbl2, active compounds read low 1.02 | S. cerevisiae deletion strains, locus YOR270C, strain vph1, active compounds read low 1.04 | S. cerevisiae deletion strains, locus YOR290C, strain snf2, active compounds read low 1.02 | S. cerevisiae deletion strains, locus YOR316C, strain cot1, active compounds read low 0.989 | S. cerevisiae deletion strains, locus YPL051W, strain arl3, active compounds read low 1.02 | S. cerevisiae deletion strains, locus YPL078C, strain atp4, active compounds read low 1 | S. cerevisiae deletion strains, locus YPL106C, strain sse1, active compounds read low 1.07 | S. cerevisiae deletion strains, locus YPL240C, strain hsp82, active compounds read low 1.01 | S. cerevisiae deletion strains, locus YPL256C, strain CLN2, active compounds read low 0.984 | S. cerevisiae deletion strains, locus YPR119W, strain clb2, active compounds read low 0.995 | S. cerevisiae deletion strains, locus YPR141C, strain kar3, active compounds read low 0.993 | S. cerevisiae deletion strains, locus YPR163C, strain tif3, active compounds read low 0.984 | S. cerevisiae deletion strains, locus YPR167C, strain met16, active compounds read low 0.986 | S. cerevisiae deletion strains, strain wtn01, active compounds read low 0.967 | S. cerevisiae strains, strain wild type, active compounds read low 1.01
